Each structure is given as a SMILES string. About 83,000 compounds went through this panel and 20% of them were active in at least one assay; those are over-represented in the sample as a whole.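 Step 1: grow cells in 96-well plates. Step 2: add test compound at a single concentration. Step 3: incubate 48 h. Step 4: record percent growth.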 Values without a mark were called inactive. Calls of active or inactive are those of the source. The calls were made as follows: active = growth percent below 10; inactive = the rest.

In the test the test system is MDA-MB-468 breast. Nature of the test: NCI-60 one-dose screen, 48 h (100 = growth as untreated, 0 = no growth, -100 = all killed). Conditions: 10 µM unless noted.
Take `COc1ccc(C(=O)/C=C/c2cc(-c3cc(OC)c(OC)c(OC)c3)n[nH]2)cc1`: the growth is -66.1% (active). The same measure for `COc1ccc2c(c1)C(Br)=C(CCO)C2c1ccccc1` (stereo not given): -40.2% (active); for `CCN(CC)CCOc1ccc2c(c1O)C(=O)c1ccccc1C2=O`: 80.3%.

For `CC(NC(=O)c1ccccc1)C(=O)Nc1ccccc1` (stereo not given), the growth was 109%. For `Nc1c(C(=O)Nc2cccc([N+](=O)[O-])c2)sc2nc3c(cc12)C(O)CCC3` (stereo not given) the value was 53.5%; for `Cc1ccc(-c2nc(N3CCCNCC3)c3oc(-c4ccc(C)cc4)nc3n2)cc1`, 5.4% (active); for `C=CCn1c2ccccc2c2c3c(c4c5ccccc5n(CC=C)c4c21)C(=O)N(O)C3=O`, 24%.

Regarding `Brc1cccc(/C=N/Nc2nc(N/N=C/c3cccc(Br)c3)nc(N3CCOCC3)n2)c1`, the growth was 1.09% (active). Take `COc1cc(C(=O)C[n+]2ccc3ccccc3c2)cc(OC)c1OC`: the growth is 98.3%. For `N#CC(C#N)N=Nc1cc(Cl)ccc1Cl` the value was 120%; for `CCCCCO/N=C\c1c2c(O)c3c(O)c(C)c4c(c3c1O)C(=O)C(C)(O/C=C\C(OC)C(C)C(OC(C)=O)C(C)C(O)C(C)C(O)C(C)/C=C\C=C(\C)C(=O)N2)O4` (stereo not given), 0.538% (active).

As to `Cc1cccc(C)c1NCc1nnc(-c2ccc(O)cc2)o1`, the growth was 96.2%. `CCN(CC)CCC(CNc1c(C)cnc2cc(Cl)ccc12)c1ccc(Cl)c(Cl)c1` (stereo not given): the growth was 18.5%. The same measure for `O=C(NNc1ccccc1)c1ncc[nH]1`: 75.6%. Consider `COc1cc(-c2nc3sc4c(c3c(=O)[nH]2)CCCCCC4)cc(OC)c1OC`, for which the growth is 20%. Turning to `Oc1c(Cl)cc(Cl)c2ccc(Cn3cc(-c4cc(C(F)(F)F)cc(C(F)(F)F)c4)nn3)nc12`, the growth is 18.6%. Regarding `C=C1C(=O)O[C@H]2[C@H]1CC/C(COC(=O)/C=C\C(=O)NCc1ccc(Cn3c(=O)sn(CCI)c3=O)cc1)=C\CC[C@@]1(C)O[C@@H]21`, the growth was -36.2% (active). On to `COc1ccc(OC)c(C(=O)/C=C/c2cc3c(c(OC)c2OC)OCO3)c1`, for which the growth was 33.5%.

As to `COc1cccc2c(N=NC(=O)c3ccc(S(N)(=O)=O)cc3)c(O)[nH]c12`, the growth is 101%. As to `COc1ccc(-c2cc(/C=C3\C(=O)Nc4ccc(Cl)cc43)[nH]n2)cc1`, the growth was 41.7%. As to `O=S(=O)(Nc1ccc(Cl)cc1)c1ccc(-c2cnc(C3CC3)o2)cc1`, the growth was -27.7% (active). On to `O=C1/C(=C/c2ccc(-c3ccc(Br)cc3)o2)SC(=S)N1CCc1ccc(O)cc1`, for which the growth was 90.2%. The same measure for `COc1ccc(CNc2c3ccccc3nc3ccccc23)cc1OC`: -22.7% (active). For `Cc1ccc(-c2nnc(SCc3ccc(O)c4ncccc34)n2-c2ccccc2)cc1`, the growth is 9.08% (active). Consider `C#Cc1nc(C2=C(C)C(OC(C)=O)/C(=N/OC(C)=O)C2)cs1` (stereo not given), for which the growth was -60.7% (active).

Regarding `COc1ccc(-c2csc(N/N=C/c3c(-c4ccc(S(C)(=O)=O)cc4)nc4ccccn34)n2)cc1`, the growth is 106%. As to `COc1ccc(OC)c(/C=C/c2nc(SCc3ccccc3)n(-c3ccc(Cl)cc3)n2)c1`, the growth is 34.4%. The same measure for `CS(=O)c1nccc(-c2c(-c3ccc(F)c(OCc4ccc(F)cc4)c3)nc3sccn23)n1` (stereo not given): -69.4% (active); for `CCNCCNc1cc(-c2ccc(F)cc2)c(C#N)c2nc3ccccc3n12`: -8.31% (active); for `C/C(=C\CCc1ccoc1)CC/C=C(\C)CCCN1CCOCC1`: 5.68% (active). Consider `O=C1c2c(c3c4ccccc4[nH]c3c3ccc4ccccc4c23)C(=O)N1CCN1CCNCC1`, for which the growth is 76.5%. For `CC[C@]1(O)CC2CN(CCc3c([nH]c4ccccc34)[C@@](C(=O)OC)(c3cc4c(cc3OC)N(C=O)[C@H]3[C@@](O)(C(=O)OC)[C@H](OC(C)=O)[C@]5(CC)C=CCN6CC[C@]43[C@@H]65)C2)C1` (stereo not given in full) the value was 10.4%. On to `C#Cc1ccc(-n2c(/C=C/c3ccc(O)cc3)nc3ncccc3c2=O)cc1`, for which the growth is -10.6% (active). As for `c1ccc2c(Cc3csc4ccccc34)csc2c1`, the growth was 74%. The same measure for `CCN(CC)c1nc(SCc2ccccc2Cl)ncc1C`: 69.6%. As to `Clc1ccc(-c2nc(-c3cccs3)no2)cc1`, the growth was 44.7%. For `Cc1ccccc1/C=C/c1nn2c(-c3ccoc3C)nnc2s1` the value was 91.7%. On to `COc1ccc2cc(-c3ccc(-c4ccc(C(=N)N)cc4)s3)ccc2c1`, for which the growth is 98.2%. For the compound `N=C(N)c1ccc(-c2ccc(-c3cc(Cl)cc(Cl)c3)o2)o1`, the growth was -69.1% (active).

Take `Cc1ccc(O)c(NC(=O)c2ccc(CNc3ccnc(C(F)(F)F)c3)cc2)c1`: the growth is 76.4%.

The values are drawn from PubChem BioAssay (NCI).
